Z-score data for eleven compounds are collected here from PubChem BioAssay.

The source made the active and inactive calls.

Sequence of Homeobox protein Hox-A13 (Mus musculus) (Q62424 whole entry, looked up): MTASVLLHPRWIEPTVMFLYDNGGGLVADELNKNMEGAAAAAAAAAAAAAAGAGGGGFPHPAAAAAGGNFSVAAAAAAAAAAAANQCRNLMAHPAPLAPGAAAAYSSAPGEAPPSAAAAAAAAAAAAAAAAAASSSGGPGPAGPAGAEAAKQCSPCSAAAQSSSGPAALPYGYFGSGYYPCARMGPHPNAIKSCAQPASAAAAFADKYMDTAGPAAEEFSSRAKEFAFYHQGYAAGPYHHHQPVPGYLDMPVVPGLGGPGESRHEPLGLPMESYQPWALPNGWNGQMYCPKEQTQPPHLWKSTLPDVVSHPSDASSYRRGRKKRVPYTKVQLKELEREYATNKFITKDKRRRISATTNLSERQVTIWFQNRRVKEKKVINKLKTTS

This test has as its target Homeobox protein Hox-A13 (Mus musculus) (UniProt Q62424). Nature of the test: disruptors of Hoxa13 oligonucleotide interaction – biochemical, fluorescence polarization, labeled oligonucleotide, primary screen (AID 1185). The following applies: Hoxa13:DNA binding, 15 min, higher = more signal, called active from +8 up or from −8 down. For orientation: Fluorescence polarisation rises when a labelled molecule tumbles more slowly, as on binding a larger partner.
`N#Cc1ccc(C(O)C2C=CC3C(=O)N(c4ccccc4)C(=O)C3N2Nc2ccccc2)cc1` (stereo unspecified): the z-score was -1.94 (inactive).

Regarding `Cc1ccc(S[C@]2(C(=O)NCCCN(C)C)CC(=O)N(C3CCCCC3)[C@@H]2c2ccc(CO)cc2)cc1`, the z-score was -1.9 (inactive).

On to `CC(CO)N1C(=O)[C@@H]2[C@H]3C(=O)OCC=C[C@H]3OC23C=CCN(C(C)(C)C)C(=O)[C@@H]13` (stereo partly specified), for which the z-score was -5.22 (inactive).

In the case of `N#Cc1ccc(NN2C(C(O)c3ccc(F)cc3)C=CC3C(=O)N(c4ccccc4)C(=O)C32)cc1` (stereo unspecified), the z-score was -0.0009 (inactive).

As for `COC(=O)c1c(CC[C@@H](CO)NC(=O)N2CCC[C@H]2Cn2cc(Cc3ccccc3)nn2)oc(C(C)=O)c1C(=O)OC`, the z-score was -3.88 (inactive).

With `[N-]=[N+]=Nc1ccccc1[C@@H]1OC(c2ccc(OCCCO)cc2)=N[C@]1(Cc1ccccc1)C(=O)NCC(O)CO` (stereo partly specified), the z-score is -3.18 (inactive).

For `COC(=O)[C@@]1(Cc2ccc(OC)cc2)[C@@H]2C(=CC(=O)[C@H]2CC(=O)C(=O)N(C)C)CN1C(=O)c1ccccc1`, the z-score was -3.95 (inactive).

In the case of `CO[C@H]1O[C@H](CO)[C@@H](OC(=O)Nc2ccccc2-c2ccccc2)[C@H](OC(=O)Nc2ccc3c(c2)OCO3)[C@H]1OC(=O)Nc1ccc2c(c1)OCO2`, the z-score is -9.89 (active).

In the case of `CN1C(=O)C2C=CC(C(O)COCc3ccccc3)N(N(c3ccccc3)c3ccccc3)C2C1=O` (stereo unspecified), the z-score was -0.885 (inactive).

In the case of `CN1C(=O)C2C=CC(C(O)c3cccc(O)c3)N(Nc3ccccc3)C2C1=O` (stereo unspecified), the z-score is -0.751 (inactive).

Regarding `COC(=O)[C@H](Cc1ccccc1)N1CC(/C=C/C2CC2)=C[C@H]1[C@H](O)Cc1ccccc1`, the z-score is -5.54 (inactive).
